Measurements taken from PubChem BioAssay (Tox21).
“And” between values parts separate entries of the source, which are not always exact repeats. Identical values can stand only once. Inconclusive results are not listed. Entries that show only a call come without a potency. The source made the active and inactive calls. Calls come from the whole dose curve; as a rule, active = well fitted cell-killing curve with a large enough effect in the repeat runs; inconclusive = weak or mixed curves, or effect the other way; inactive = flat fitted curve, though single readings scatter.

test: qHTS RealTime-Glo MT Cell Viability Assay in HEK293 cells - 24 hour (AID 1224886); conditions: RealTime-Glo luminescence; series mostly up to 76.8 µM; note: nearly all actives have a fitted effect of over 50% in size; for activity change, negative = cytotoxicity: top concentration of the series differs between compounds
Excerpt: National Center for Advancing Translational Sciences [NCATS]
NIH Chemical Genomics Center [NCGC]
U.S. Environmental Protection Agency [EPA]
National Institutes of Environmental Health Sciences [NIEHS]
National Toxicology Program [NTP]
U.S. Food and Drug Administration [FDA]
Measure of cell viability is critical in the cell-base assay. Analysis of cell viability is necessary for the characterization of cell responses to cytotoxic drugs and environmental stress. A RealTime-Glo MT Cell Viability Assay to monitor cell viability in real time of continues cell culture during 40 hours of compound treatment was used to screen Tox21 10K library compounds in Hek293 cells. The RealTime-Glo MT Cell Viability Assay is a nonlytic, homogeneous, bioluminescent method to measure cell viability in real time using a simple, plate-based method. The assay involves adding NanoLuc luciferase and a cell-permeant prosubstrate to cells in culture. Viable cells reduce the proprietary prosubstrate to generate a substrate for NanoLuc luciferase. This substrate diffuses from cells into the surrounding culture medium, where it is rapidly used by the NanoLuc Enzyme to produce a luminescent signal. The signal correlates with the number of viable cells, making the assay well suited for cytotoxicity studies.
Tox21 Assay Protocol Summary:
The mixture of Hek293 cell suspension and reagents were dispensed at 600cells/6 ul/well in 1536-well tissue culture treated black solid bottom plates using a Multidrop dispenser. After the assay plates were incubated at a 37 C/5% CO2 incubator for 5 hours, 23 nL of compounds dissolved in DMSO, positive and negative controls was transferred to the assay plate by a pintool work station. The plates were incubated at 37 C for 40 hours. The luminescence intensity were measured at 0h, 8h, 16h, 24h, 32h and 40h time points using ViewLux plate reader during compound treatment.
Potency is the fitted concentration of half-maximal effect.

Compound	Potency	activity change, negative = cytotoxicity
COc1cccc(OC)c1O	inactive	–
Cc1cn[nH]c1	inactive	–
CC(=O)OC(OC(C)=O)c1ccc([N+](=O)[O-])o1	44.4 µM (active)	–
Clc1cccnc1	inactive	–
O=C1c2c(O)ccc([N+](=O)[O-])c2C(=O)c2c([N+](=O)[O-])ccc(O)c21	19.3 µM (active)	–
Oc1c(Br)cc(Br)c2cccnc12	inactive	–
CC1=CP(=O)(c2ccccc2)CC1 (stereo not given)	inactive	–
CC(=O)Nc1ccc(O)cc1	inactive	–
COc1cc(C(=O)NS(=O)(=O)c2ccccc2C)ccc1Cc1cn(C)c2ccc(NC(=O)OC3CCCC3)cc12	inactive	–
CCCCN(CCCC)CCC(O)c1cc2c(Cl)cc(Cl)cc2c2cc(C(F)(F)F)ccc12 (stereo not given)	inactive	–
O=C1NCN(c2ccccc2)C12CCN(CCCC(c1ccc(F)cc1)c1ccc(F)cc1)CC2	19 µM (active)	–
CCOC(=O)CC(C)O (stereo not given)	inactive	–
CC(=O)OC1CCCCC1	inactive	–
Cc1cc(Nc2ccc(O)cc2)ccc1N	24.4 µM (active)	–
Cn1cccc1	inactive	–
O[C@@H](c1cc(C(F)(F)F)nc2c(C(F)(F)F)cccc12)[C@H]1CCCCN1	7.56 µM (active)	–
CC1=CCC(=O)O1	inactive	–
Cc1cc2c(C(C)C)c(O)c(O)c(C=O)c2c(O)c1-c1c(C)cc2c(C(C)C)c(O)c(O)c(C=O)c2c1O	10.7 µM (active)	–
CC(=O)C=O	inactive	–
Cn1cnc2ncnc(N)c21	inactive	–

Compound	Potency	activity change, negative = cytotoxicity
CCN1CCN(c2cc(-c3ccc(F)cc3)c3c(n2)CCCCCC3)CC1	–	-6.43% [at 15.8 µM] (inactive)
CN(C)CCCN1c2ccccc2Sc2ccc(C(F)(F)F)cc21	21.3 µM (active)	–
CCCOc1sc(C(=O)N2CCC(c3cc(CN)ccc3F)CC2)c(C)c1Br	20 µM (active)	–
COC(=O)CC(C)CCC=C(C)C (stereo not given)	inactive	–
C[C@H]1O[C@@H](O[C@H]2[C@@H](O)C[C@H](O[C@H]3[C@@H](O)C[C@H](O[C@H]4CC[C@@]5(C)[C@H](CC[C@@H]6[C@@H]5C[C@@H](O)[C@]5(C)[C@@H](C7=CC(=O)OC7)CC[C@]65O)C4)O[C@@H]3C)O[C@@H]2C)C[C@H](O)[C@@H]1O	69.2 nM (active) and 61 nM (active)	–
CC(C)(C)C1=CC(=O)C=C(C(C)(C)C)C1=O	inactive	–
C[C@]12CC[C@H]3C(=CCc4cc(O)ccc43)[C@@H]1CCC2=O	43.6 µM (active)	–
CCOCN(C(=O)CS(=O)(=O)O)c1c(C)cccc1CC	inactive	–
C=CC(C)C#N (stereo not given)	inactive	–
CCCC(=O)OCC(COC(=O)CCC)OC(=O)CCC	inactive	–
CC(C)CCOCCC(C)C	inactive	–
CCCCOC(=O)C(C)CC (stereo not given)	inactive	–
CCCCN(C)C	inactive	–
C#CC(O)CCC (stereo not given)	inactive	–
Cc1ccc(O)cn1	inactive	–
Cc1cccc(C)c1NC(=O)CN1CCN(CCCC(c2ccc(F)cc2)c2ccc(F)cc2)CC1	10.7 µM (active)	–
CNCC[C@H](Oc1cccc2ccccc12)c1cccs1	23.9 µM (active)	–
CCOC(=O)COc1ccc(C)cc1	inactive	–
CO[C@H]1C=CO[C@@]2(C)Oc3c(C)c(O)c4c(O)c(cc(O)c4c3C2=O)NC(=O)/C(C)=C\C=C/[C@H](C)[C@H](O)[C@@H](C)[C@@H](O)[C@@H](C)[C@H](OC(C)=O)[C@@H]1C	inactive	–
C=CC/C=C/C/C=C/C/C=C/C	inactive	–
